# Measured values taken from PMC7862700, “An all-to-all approach to the identification of sequence-specific readers for epigenetic DNA modifications on cytosine”.
# Legend:
# Assay in all cases: DAPPL (digital affinity profiling via proximity ligation, sequencing); 10 mM Tris-HCl pH 7.5, 50 mM NaCl, 1 mM DTT, 4% glycerol, room temperature, 30 min; GST-TFs on glutathione beads, 16-mer random dsDNA library, 0.1% formaldehyde crosslink after washing; high values mean tight binding
# FLI1 = molecular target: T1, FLI1 (Homo sapiens, UniProt Q01543 1-452); conditions: protein: recombinant; tags: N-terminal GST; dsDNA, one strand shown
# T1 sequence: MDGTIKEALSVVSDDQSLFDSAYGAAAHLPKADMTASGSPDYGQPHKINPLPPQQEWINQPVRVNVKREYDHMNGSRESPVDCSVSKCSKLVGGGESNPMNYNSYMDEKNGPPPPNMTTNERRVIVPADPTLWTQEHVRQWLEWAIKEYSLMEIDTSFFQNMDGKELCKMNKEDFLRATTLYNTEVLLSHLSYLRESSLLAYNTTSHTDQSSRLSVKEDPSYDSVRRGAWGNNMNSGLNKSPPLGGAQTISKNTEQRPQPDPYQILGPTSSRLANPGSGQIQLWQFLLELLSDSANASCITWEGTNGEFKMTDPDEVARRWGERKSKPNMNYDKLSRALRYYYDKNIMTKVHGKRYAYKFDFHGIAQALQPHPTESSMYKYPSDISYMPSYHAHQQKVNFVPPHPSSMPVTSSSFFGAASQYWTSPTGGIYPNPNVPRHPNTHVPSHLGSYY
# Summary of the method: (§1)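 Human transcription factors were made in yeast as GST fusions, captured on glutathione beads and barcoded with DNA. With a tag-only sample included, the pool was incubated with 200 nmole of a random double-stranded 16-mer DNA library in Tris/NaCl/DTT/glycerol buffer at room temperature for 30 min, then crosslinked with 0.1% formaldehyde after washing, ligated by proximity, amplified and sequenced. For binding signal, each hexamer's read frequency for a factor is divided by its frequency for the tag-only sample.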
# ELK1 = molecular target: T2, ELK1 (Homo sapiens, UniProt P19419 1-428); conditions: protein: recombinant; tags: N-terminal GST; dsDNA, one strand shown
# T2 sequence: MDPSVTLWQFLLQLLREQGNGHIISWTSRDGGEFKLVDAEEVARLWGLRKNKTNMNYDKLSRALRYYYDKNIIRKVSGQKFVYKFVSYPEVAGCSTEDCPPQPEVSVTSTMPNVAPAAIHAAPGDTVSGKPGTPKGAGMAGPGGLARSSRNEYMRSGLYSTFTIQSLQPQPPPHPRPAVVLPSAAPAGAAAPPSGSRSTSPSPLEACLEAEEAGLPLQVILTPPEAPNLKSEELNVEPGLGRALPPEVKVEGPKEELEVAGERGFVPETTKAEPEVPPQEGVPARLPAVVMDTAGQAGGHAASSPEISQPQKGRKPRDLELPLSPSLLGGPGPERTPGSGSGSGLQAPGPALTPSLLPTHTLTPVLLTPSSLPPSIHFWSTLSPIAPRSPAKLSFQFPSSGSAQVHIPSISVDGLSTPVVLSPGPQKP
# Summary of the method: as §1
# GABPA = molecular target: T3, GABPA (Homo sapiens, UniProt Q06546 1-454); conditions: protein: recombinant; tags: N-terminal GST; dsDNA, one strand shown
# T3 sequence: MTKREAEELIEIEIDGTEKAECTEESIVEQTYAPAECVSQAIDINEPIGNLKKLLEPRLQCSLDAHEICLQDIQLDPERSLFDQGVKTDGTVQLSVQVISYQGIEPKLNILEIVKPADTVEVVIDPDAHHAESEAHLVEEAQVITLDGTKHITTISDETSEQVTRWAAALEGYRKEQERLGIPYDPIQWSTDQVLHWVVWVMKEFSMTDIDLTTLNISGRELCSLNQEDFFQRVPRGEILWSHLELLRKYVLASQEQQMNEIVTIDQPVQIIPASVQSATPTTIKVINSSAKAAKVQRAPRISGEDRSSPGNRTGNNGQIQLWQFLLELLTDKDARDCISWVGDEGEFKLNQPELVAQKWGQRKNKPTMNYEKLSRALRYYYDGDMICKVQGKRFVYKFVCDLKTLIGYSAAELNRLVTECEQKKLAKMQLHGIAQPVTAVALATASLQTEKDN
# Summary of the method: as §1
# ERG = molecular target: T4, ERG (Homo sapiens, UniProt P11308 1-479); conditions: protein: recombinant; tags: N-terminal GST; dsDNA, one strand shown
# T4 sequence: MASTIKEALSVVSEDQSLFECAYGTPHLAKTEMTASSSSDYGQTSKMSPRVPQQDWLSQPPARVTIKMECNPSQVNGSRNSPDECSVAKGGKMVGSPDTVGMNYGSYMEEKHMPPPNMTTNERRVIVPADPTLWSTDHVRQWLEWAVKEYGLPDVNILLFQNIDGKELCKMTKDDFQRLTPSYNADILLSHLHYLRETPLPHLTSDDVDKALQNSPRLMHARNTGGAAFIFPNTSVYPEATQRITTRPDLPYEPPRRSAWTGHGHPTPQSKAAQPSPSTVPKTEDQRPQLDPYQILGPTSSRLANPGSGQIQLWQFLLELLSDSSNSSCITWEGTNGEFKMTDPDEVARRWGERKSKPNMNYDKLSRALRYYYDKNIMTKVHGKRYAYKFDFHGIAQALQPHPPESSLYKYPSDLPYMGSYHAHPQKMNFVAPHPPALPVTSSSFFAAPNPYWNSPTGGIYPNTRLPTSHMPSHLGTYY
# Summary of the method: as §1
# ELF1 = ELF1 (Homo sapiens, UniProt P32519 1-619); conditions: protein: recombinant; tags: N-terminal GST; dsDNA, one strand shown
# Chain of ELF1 (P32519 whole entry): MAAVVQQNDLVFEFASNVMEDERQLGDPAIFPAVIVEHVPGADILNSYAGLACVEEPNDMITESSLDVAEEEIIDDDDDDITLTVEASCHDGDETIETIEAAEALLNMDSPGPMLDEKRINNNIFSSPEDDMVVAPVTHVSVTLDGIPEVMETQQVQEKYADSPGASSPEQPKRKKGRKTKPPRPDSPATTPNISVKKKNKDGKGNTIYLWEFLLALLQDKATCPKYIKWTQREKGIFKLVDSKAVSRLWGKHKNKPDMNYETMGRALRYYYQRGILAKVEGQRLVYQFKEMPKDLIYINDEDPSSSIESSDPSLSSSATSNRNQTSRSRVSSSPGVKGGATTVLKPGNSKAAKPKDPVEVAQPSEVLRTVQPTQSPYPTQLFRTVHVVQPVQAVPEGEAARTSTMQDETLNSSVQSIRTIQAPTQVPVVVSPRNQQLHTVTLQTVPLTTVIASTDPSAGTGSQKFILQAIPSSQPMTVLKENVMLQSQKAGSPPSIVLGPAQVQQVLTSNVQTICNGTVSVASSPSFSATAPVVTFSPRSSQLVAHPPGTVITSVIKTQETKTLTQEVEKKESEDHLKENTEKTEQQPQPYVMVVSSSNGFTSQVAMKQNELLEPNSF
# Summary of the method: as §1
# EHF = molecular target: T5, EHF (Homo sapiens, UniProt Q9NZC4 1-300); conditions: protein: recombinant; tags: N-terminal GST; dsDNA, one strand shown
# T5 sequence: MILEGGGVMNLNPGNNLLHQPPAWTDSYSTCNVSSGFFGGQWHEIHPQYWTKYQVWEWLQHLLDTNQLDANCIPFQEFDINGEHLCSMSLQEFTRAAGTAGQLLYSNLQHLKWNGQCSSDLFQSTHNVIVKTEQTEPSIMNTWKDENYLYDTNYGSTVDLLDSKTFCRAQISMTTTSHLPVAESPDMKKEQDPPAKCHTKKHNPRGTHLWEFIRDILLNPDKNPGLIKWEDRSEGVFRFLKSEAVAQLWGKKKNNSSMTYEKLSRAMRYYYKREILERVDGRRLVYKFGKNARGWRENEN
# Summary of the method: as §1
# SPI1 = SPI1 (Homo sapiens, UniProt P17947 1-270); conditions: protein: recombinant; tags: N-terminal GST; dsDNA, one strand shown
# Summary of the method: as §1
# SPIB = SPIB (Homo sapiens, UniProt Q01892 1-262); conditions: protein: recombinant; tags: N-terminal GST; dsDNA, one strand shown
# Chain of SPIB (Q01892 whole entry): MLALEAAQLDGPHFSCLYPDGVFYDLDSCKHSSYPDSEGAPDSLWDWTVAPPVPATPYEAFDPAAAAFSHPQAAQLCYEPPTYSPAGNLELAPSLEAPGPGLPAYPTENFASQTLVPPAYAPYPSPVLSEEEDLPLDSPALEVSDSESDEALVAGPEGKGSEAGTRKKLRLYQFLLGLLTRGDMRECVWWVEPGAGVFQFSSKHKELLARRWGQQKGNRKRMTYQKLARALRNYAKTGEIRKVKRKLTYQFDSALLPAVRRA
# Summary of the method: as §1
# ELK3 = molecular target: T6, ELK3 (Homo sapiens, UniProt P41970 1-407); conditions: protein: recombinant; tags: N-terminal GST; dsDNA, one strand shown
# T6 sequence: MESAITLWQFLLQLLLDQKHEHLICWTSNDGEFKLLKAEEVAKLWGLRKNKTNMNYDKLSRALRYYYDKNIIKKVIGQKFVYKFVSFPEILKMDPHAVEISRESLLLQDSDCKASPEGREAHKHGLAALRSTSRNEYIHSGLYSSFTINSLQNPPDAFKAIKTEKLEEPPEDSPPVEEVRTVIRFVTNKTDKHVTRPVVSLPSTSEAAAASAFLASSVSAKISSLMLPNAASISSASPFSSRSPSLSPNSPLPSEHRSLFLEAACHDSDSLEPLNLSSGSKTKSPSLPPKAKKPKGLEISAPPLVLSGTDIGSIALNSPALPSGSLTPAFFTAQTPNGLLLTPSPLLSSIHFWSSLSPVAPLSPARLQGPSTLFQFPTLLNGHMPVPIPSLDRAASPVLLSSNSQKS
# Summary of the method: as §1
# FEV = molecular target: T7, FEV (Homo sapiens, UniProt Q99581 1-238); conditions: protein: recombinant; tags: N-terminal GST; dsDNA, one strand shown
# T7 sequence: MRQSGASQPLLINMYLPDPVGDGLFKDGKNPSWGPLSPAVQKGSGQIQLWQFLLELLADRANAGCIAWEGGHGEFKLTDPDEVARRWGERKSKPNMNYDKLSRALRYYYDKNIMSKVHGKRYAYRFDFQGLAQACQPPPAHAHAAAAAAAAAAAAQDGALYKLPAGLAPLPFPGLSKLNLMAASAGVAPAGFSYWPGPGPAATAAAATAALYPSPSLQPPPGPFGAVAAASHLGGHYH
# Summary of the method: as §1
# ETV5 = ETV5 (Homo sapiens, UniProt P41161 1-510); conditions: protein: recombinant; tags: N-terminal GST; dsDNA, one strand shown
# Chain of ETV5 (P41161 whole entry): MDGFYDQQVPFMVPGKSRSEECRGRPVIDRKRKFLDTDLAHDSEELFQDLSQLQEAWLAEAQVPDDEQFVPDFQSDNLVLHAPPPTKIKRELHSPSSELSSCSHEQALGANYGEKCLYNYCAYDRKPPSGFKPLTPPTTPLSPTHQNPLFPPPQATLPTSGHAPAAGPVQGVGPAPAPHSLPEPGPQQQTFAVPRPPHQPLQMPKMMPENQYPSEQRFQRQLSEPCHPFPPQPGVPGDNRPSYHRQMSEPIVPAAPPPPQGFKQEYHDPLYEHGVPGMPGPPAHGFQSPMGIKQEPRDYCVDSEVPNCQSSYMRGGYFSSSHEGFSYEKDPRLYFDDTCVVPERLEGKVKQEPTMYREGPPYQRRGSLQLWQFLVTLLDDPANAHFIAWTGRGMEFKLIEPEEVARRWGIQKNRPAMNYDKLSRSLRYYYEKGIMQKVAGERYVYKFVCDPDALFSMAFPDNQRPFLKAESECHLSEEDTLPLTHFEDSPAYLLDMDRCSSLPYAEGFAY
# Summary of the method: as §1
# HSF1 = HSF1 (Homo sapiens, UniProt Q00613 1-529); conditions: protein: recombinant; tags: N-terminal GST; chain copies: 3; dsDNA, one strand shown
# Chain of HSF1 (Q00613 whole entry): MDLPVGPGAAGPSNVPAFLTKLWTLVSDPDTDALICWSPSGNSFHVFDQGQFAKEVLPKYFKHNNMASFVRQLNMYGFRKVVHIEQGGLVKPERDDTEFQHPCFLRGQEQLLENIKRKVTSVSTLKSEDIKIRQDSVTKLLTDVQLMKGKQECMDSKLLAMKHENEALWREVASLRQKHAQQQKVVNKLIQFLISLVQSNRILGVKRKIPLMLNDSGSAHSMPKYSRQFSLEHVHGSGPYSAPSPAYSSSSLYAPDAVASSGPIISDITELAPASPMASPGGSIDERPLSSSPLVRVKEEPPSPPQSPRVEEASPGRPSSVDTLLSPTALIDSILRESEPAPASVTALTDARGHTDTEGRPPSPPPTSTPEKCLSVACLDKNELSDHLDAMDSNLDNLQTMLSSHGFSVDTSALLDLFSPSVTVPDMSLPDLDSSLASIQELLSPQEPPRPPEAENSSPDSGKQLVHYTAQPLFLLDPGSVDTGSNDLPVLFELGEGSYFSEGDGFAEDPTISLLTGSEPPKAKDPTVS
# Summary of the method: as §1
# SPIC = molecular target: T8, SPIC (Homo sapiens, UniProt Q8N5J4 1-248); conditions: protein: recombinant; tags: N-terminal GST; dsDNA, one strand shown
# T8 sequence: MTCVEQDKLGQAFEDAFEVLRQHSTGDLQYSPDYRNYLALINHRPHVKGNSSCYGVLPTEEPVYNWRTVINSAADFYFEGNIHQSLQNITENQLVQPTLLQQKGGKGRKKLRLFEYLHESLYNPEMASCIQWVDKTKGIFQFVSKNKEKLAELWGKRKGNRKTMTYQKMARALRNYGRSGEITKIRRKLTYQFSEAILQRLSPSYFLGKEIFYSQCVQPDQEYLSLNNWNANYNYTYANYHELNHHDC
# Summary of the method: as §1
# ELF4 = ELF4 (Homo sapiens, UniProt Q99607 1-663); conditions: protein: recombinant; tags: N-terminal GST; dsDNA, one strand shown
# Chain of ELF4 (Q99607 whole entry): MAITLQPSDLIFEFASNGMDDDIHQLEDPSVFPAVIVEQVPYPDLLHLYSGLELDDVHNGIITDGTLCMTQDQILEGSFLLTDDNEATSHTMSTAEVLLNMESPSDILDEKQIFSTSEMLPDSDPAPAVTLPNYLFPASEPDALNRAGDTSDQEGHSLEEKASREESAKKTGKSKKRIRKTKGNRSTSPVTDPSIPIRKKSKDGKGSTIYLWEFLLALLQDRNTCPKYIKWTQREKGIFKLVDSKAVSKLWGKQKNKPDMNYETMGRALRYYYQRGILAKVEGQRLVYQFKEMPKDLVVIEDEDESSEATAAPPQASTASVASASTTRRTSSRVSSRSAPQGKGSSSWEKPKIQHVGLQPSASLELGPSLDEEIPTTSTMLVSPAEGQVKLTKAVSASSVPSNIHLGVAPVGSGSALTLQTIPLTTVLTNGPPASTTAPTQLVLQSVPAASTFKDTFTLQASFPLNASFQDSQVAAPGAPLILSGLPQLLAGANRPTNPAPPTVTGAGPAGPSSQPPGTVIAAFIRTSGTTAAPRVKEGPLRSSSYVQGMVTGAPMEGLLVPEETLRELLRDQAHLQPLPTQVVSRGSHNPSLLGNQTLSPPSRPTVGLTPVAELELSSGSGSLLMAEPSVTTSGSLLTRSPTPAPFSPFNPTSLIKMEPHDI
# Summary of the method: as §1
# ELK4 = molecular target: T9, ELK4 (Homo sapiens, UniProt P28324-2 1-405); conditions: protein: recombinant; tags: N-terminal GST; dsDNA, one strand shown
# T9 sequence: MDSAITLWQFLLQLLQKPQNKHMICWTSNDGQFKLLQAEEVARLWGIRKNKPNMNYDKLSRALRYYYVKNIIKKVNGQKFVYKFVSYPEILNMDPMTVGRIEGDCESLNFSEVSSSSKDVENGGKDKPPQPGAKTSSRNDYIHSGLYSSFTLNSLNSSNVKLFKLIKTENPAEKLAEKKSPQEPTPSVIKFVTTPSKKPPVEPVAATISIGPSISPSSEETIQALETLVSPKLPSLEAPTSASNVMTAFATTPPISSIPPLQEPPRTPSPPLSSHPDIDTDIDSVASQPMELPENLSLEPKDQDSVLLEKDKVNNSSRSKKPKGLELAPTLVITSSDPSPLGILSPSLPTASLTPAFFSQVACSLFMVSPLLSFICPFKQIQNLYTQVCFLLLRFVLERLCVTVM
# Summary of the method: as §1
# ETV2 = molecular target: T10, ETV2 (Homo sapiens, UniProt O00321 1-342); conditions: protein: recombinant; tags: N-terminal GST; dsDNA, one strand shown
# T10 sequence: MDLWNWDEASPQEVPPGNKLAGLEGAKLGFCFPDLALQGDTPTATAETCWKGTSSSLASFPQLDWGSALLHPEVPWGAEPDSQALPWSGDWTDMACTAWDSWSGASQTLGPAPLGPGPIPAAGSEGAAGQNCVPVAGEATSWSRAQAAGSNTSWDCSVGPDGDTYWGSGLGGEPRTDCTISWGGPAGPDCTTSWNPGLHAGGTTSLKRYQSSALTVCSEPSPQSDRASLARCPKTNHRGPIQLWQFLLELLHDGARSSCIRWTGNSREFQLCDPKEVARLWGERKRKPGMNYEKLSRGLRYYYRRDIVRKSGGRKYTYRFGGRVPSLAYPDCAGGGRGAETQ
# Summary of the method: as §1
# ELF3 = molecular target: T11, ELF3 (Homo sapiens, UniProt P78545 1-371); conditions: protein: recombinant; tags: N-terminal GST; dsDNA, one strand shown
# T11 sequence: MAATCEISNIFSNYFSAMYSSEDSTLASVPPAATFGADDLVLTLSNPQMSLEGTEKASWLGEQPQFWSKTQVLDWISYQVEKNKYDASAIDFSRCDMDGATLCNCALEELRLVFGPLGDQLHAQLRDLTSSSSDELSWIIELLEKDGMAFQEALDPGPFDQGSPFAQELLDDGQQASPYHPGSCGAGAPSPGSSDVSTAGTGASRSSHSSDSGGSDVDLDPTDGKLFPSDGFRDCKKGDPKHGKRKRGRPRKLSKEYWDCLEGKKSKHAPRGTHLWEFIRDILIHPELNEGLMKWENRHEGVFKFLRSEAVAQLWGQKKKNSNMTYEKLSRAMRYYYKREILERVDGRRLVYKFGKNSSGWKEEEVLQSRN
# Summary of the method: as §1
# CRX = CRX (Homo sapiens, UniProt O43186 1-299); conditions: protein: recombinant; tags: N-terminal GST; dsDNA, one strand shown
# Chain of CRX (O43186 whole entry): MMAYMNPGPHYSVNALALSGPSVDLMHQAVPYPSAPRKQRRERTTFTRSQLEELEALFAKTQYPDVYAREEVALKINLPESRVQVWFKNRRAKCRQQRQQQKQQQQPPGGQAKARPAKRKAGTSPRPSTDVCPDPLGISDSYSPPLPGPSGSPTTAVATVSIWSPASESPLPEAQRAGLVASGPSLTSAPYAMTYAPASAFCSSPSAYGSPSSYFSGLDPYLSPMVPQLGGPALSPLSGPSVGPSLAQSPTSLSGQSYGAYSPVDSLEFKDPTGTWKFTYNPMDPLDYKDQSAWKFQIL
# Summary of the method: as §1
# ETV1 = ETV1 (Homo sapiens, UniProt P50549 1-477); conditions: protein: recombinant; tags: N-terminal GST; dsDNA, one strand shown
# Chain of ETV1 (P50549 whole entry): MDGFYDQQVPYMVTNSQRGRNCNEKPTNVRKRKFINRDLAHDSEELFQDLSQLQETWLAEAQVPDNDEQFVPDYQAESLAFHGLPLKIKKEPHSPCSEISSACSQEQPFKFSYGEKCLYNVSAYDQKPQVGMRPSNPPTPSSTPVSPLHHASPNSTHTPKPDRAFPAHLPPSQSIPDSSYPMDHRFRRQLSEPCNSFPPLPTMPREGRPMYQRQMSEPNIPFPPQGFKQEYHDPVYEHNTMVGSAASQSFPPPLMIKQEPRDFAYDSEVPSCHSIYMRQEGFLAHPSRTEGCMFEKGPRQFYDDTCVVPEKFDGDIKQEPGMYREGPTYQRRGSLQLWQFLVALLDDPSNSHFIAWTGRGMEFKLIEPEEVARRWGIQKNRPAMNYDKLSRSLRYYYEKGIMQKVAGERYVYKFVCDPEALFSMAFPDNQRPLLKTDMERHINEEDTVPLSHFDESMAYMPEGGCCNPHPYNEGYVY
# Summary of the method: as §1
sequence,measurement,setting,value
GAAATT,binding signal,FLI1,"1.23 fold enrichment (6-mer frequency, TF over GST control)"
same,binding signal,ELK1,"1.15 fold enrichment (6-mer frequency, TF over GST control)"
same,binding signal,GABPA,"1.29 fold enrichment (6-mer frequency, TF over GST control)"
same,binding signal,ERG,"1.32 fold enrichment (6-mer frequency, TF over GST control)"
same,binding signal,ELF1,"1.23 fold enrichment (6-mer frequency, TF over GST control)"
same,binding signal,EHF,"1.36 fold enrichment (6-mer frequency, TF over GST control)"
same,binding signal,SPI1,"1.23 fold enrichment (6-mer frequency, TF over GST control)"
same,binding signal,SPIB,"1.3 fold enrichment (6-mer frequency, TF over GST control)"
same,binding signal,ELK3,"1.28 fold enrichment (6-mer frequency, TF over GST control)"
same,binding signal,FEV,"1.25 fold enrichment (6-mer frequency, TF over GST control)"
same,binding signal,ETV5,"1.36 fold enrichment (6-mer frequency, TF over GST control)"
same,binding signal,HSF1,"1.48 fold enrichment (6-mer frequency, TF over GST control)"
same,binding signal,SPIC,"1.2 fold enrichment (6-mer frequency, TF over GST control)"
same,binding signal,ELF4,"1.27 fold enrichment (6-mer frequency, TF over GST control)"
same,binding signal,ELK4,"1.17 fold enrichment (6-mer frequency, TF over GST control)"
same,binding signal,ETV2,"1.23 fold enrichment (6-mer frequency, TF over GST control)"
same,binding signal,ELF3,"1.44 fold enrichment (6-mer frequency, TF over GST control)"
same,binding signal,CRX,"1.08 fold enrichment (6-mer frequency, TF over GST control)"
same,binding signal,ETV1,"1.28 fold enrichment (6-mer frequency, TF over GST control)"
